Test: S. cerevisiae RM11-1a growth modifiers, primary screen, strain RM11-1a, OD600, basal, 24 h (AID 1177);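 also: cultures grown under basal conditions with no added stressor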
Conditions: OD600, 24 h, higher = more signal, called active from +8 up or from −8 down
Also: test concentration not given here.

z-score, inactive:
CC[C@@H]1C=C(C(=O)O)[C@H](c2cccc(Cl)c2)N1S(=O)(=O)c1ccc(C)cc1 -0.285
C=CCNC(=O)[C@@H]1[C@H]2C(=O)O[C@H](c3ccccc3)[C@H](c3ccccc3)N2[C@H](c2ccc(OCCO)cc2)[C@@]12C(=O)N(C(=O)OCCOC)c1ccccc12 3.16
COCCCNC(=O)[C@@]1(CCC(=O)OC(C)(C)C)N=C(c2ccc(OCCCO)cc2)O[C@H]1c1ccccc1 0.795
CC(C)C[C@@H]1NC(=O)[C@@H]2C[C@H](C(=O)NCCCCCCNC(=O)CS)[C@H](c3ccc(O)cc3)N2C1=O 0.199
C=C(COC)/C(=C/C[C@@H](OC(=O)c1ccncc1)c1ccccc1OCCO)c1cnc2ccccc2c1 0.0519
C=C(C(=O)CC[C@H](OC(=O)c1ccccc1-c1ccccc1C(=O)O)c1ccc(OCCO)cc1)C(C)C -0.711
COC(=O)Cn1c(C(=O)N(C)C)cc2c1C[C@H]1CN(C(=O)c3ccccc3)[C@@](Cc3ccccc3)(C(=O)OC)[C@@H]21 -0.161
COc1cc(Cc2cc3c(c(-c4ccccc4)n2)[Si](C(C)C)(C(C)C)OC3)cc(OC)c1OC -0.776
[N-]=[N+]=NCc1ccccc1[C@H]1OC(c2ccc(OCCCO)cc2)=N[C@@]1(Cc1ccccc1N=[N+]=[N-])C(=O)O -0.123
COC(=O)c1c2oc(c1C(=O)OC)C(=O)N[C@H](Cc1ccccc1)Cn1cc(nn1)C1(CCCCC1)NC(=O)N[C@H](CO)CC2 0.0801
CC(C)N1CC=CC23O[C@@H]4/C=C\CCCOC(=O)C4[C@H]2C(=O)N(C(C)CO)[C@@H]3C1=O (stereo partly drawn) 0.14
O=C1C2C=CC(C(O)C3CCCCC3)N(Nc3ccccc3F)C2C(=O)N1c1ccccc1 (stereo not drawn) -0.375
CC1CC/C=C\[C@H]2OC34C=CCN(C(C)C)C(=O)[C@H]3N(C(C)CO)C(=O)[C@@H]4C2C(=O)O1 (stereo partly drawn) 0.477
CC(C)(C)OC(=O)CC[C@@]1(C(N)=O)N=C(c2ccc(OCCCO)cc2)O[C@@H]1c1ccccc1CN=[N+]=[N-] 0.0861
O=C(NC1CC1)[C@@H]1c2ccccc2C(=O)N(C2CCCCC2)[C@H]1c1ccc(CO)cc1 -0.456
COc1ccc(CCNC(=O)[C@@]2(c3ccc([N+](=O)[O-])cc3)CC(=O)N(C3CCCCC3)[C@@H]2c2ccc(CO)cc2I)cc1 1.86
C=C(COC)C(=O)CC[C@@H](OC(=O)c1ccccc1-c1ccccc1C(=O)O)c1ccccc1OCCO -0.341

Test: E. coli acrAB mutant growth effects, primary screen, E. coli filamentation inducers, strain DRC39, OD650, 24 h (AID 1178);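 also: growth measured as culture turbidity by optical density at 650 nm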
Conditions: higher = more signal, called active from +8 up or from −8 down

z-score, inactive:
COCCOC(=O)N1C(=O)[C@@]2(c3cc(C#CCCO)ccc31)[C@H](C(=O)N1CCN(c3ncccn3)CC1)[C@H]1C(=O)O[C@H](c3ccccc3)[C@H](c3ccccc3)N1[C@@H]2c1ccc(OCCO)cc1 -0.77
CC[C@@H](O[Si](C#C[Si](C(C)C)(C(C)C)C(C)C)(C(C)C)C(C)C)c1cn(Cc2cccc(Cl)c2)nn1 -0.0544
COCCOC(=O)N1C(=O)[C@@]2(c3cc(C#CCC(C(=O)OC)C(=O)OC)ccc31)[C@H](c1ccc(O)cc1)N1[C@H](c3ccccc3)[C@H](c3ccccc3)OC(=O)[C@H]1[C@@H]2C(=O)N1CCc2cc(OC)c(OC)cc2C1 0.109
Cc1ccc(S[C@]2(C(=O)NCCN3CCOCC3)CC(=O)N(C(C)C)[C@@H]2c2ccc(CO)cc2I)cc1 1.16
CC(C)c1ccc(NN2C(C(O)c3ccccc3)C=CC3C(=O)N(c4ccccc4)C(=O)C32)cc1 (stereo not drawn) 0.493
CC(C)C(=C=CC[C@H](O)c1cccc(OCCO)c1)C[C@H](O)c1ccccn1 1.61
COCCOC(=O)N1C(=O)[C@@]2(c3cc(C#CCNC(N)=O)ccc31)[C@H](c1ccc(O)cc1)N1[C@H](c3ccccc3)[C@H](c3ccccc3)OC(=O)[C@H]1[C@@H]2C(=O)N1CCc2cc(OC)c(OC)cc2C1 -0.0681
[N-]=[N+]=NCc1ccccc1[C@H]1OC(c2ccc(OCCCO)cc2)=N[C@@]1(Cc1ccccc1N=[N+]=[N-])C(=O)N1CCOCC1 -0.33
C=C(CCCC)/C(=C/C[C@@H](OC(C)=O)c1cccc(OCCO)c1)c1cc(C(=O)OC)ccc1OC 0.508
C=CCNC(=O)[C@H]1[C@@H]2C(=O)O[C@@H](c3ccccc3)[C@@H](c3ccccc3)N2[C@@H](c2ccc(OCCO)cc2)[C@]12C(=O)N(C(=O)OCCOC)c1ccc(C#CCC(C(=O)OC)C(=O)OC)cc12 0.321
C=CCOC(=O)[C@@H]1[C@H]2C(=O)O[C@H](c3ccccc3)[C@H](c3ccccc3)N2[C@H](c2ccc(OCCOC(=O)[C@@H]3C[C@@H]4C(=O)N[C@@H](CC(C)C)C(=O)N4[C@@H]3c3ccc(O)cc3)cc2)[C@@]12C(=O)Nc1ccc(I)cc12 0.703
COC(=O)[C@@]1(Cc2ccc(F)cc2)[C@H]2c3cc(C(=O)N4CCCC4)n(C[C@H](O)CO)c3C[C@H]2CN1C(=O)c1ccccc1 -0.645
COc1cc2c(cc1O)C(C)N(Cc1sc3ccccc3c1Cl)CC2 (stereo not drawn) 1.14
Cc1ccc(S(=O)(=O)N2[C@@H](c3ccccc3)C(C(=O)O)=CC[C@H]2c2ccc(F)cc2)cc1 -0.0944
C=C(C(=O)CC[C@@H](OC(=O)c1ccccc1-c1ccccc1C(=O)O)c1ccc(OCCO)cc1)C(C)C -0.166
C=CC[C@H](OC(=O)Nc1ccc(SC)cc1)c1ccc(O)c(F)c1 0.332
O=C1c2ccccc2[C@@]2(Cc3ccccc3N(CC(F)(F)F)C2=O)[C@H](c2ccc(CO)cc2)N1Cc1ccccc1 0.117
C#CCN(C(=O)OC(C)(C)C)[C@H](CO)c1ccccc1 0.47
COC(=O)[C@@]1(Cc2ccc(F)cc2)[C@H]2c3cc(C(=O)N4CCCC4)n(CCc4c[nH]c5cc(F)ccc45)c3C[C@H]2CN1C(=O)c1ccccc1 -0.426
CC[C@@H]1C=C(C(=O)O)[C@H](c2cccc(Cl)c2)N1S(=O)(=O)c1ccc(C)cc1 -0.647
C=CCNC(=O)[C@@H]1[C@H]2C(=O)O[C@H](c3ccccc3)[C@H](c3ccccc3)N2[C@H](c2ccc(OCCO)cc2)[C@@]12C(=O)N(C(=O)OCCOC)c1ccccc12 0.446
COCCCNC(=O)[C@@]1(CCC(=O)OC(C)(C)C)N=C(c2ccc(OCCCO)cc2)O[C@H]1c1ccccc1 0.267
CC(C)C[C@@H]1NC(=O)[C@@H]2C[C@H](C(=O)NCCCCCCNC(=O)CS)[C@H](c3ccc(O)cc3)N2C1=O 0.306
C=C(COC)/C(=C/C[C@@H](OC(=O)c1ccncc1)c1ccccc1OCCO)c1cnc2ccccc2c1 0.825
C=C(C(=O)CC[C@H](OC(=O)c1ccccc1-c1ccccc1C(=O)O)c1ccc(OCCO)cc1)C(C)C -0.0716
COC(=O)Cn1c(C(=O)N(C)C)cc2c1C[C@H]1CN(C(=O)c3ccccc3)[C@@](Cc3ccccc3)(C(=O)OC)[C@@H]21 0.304
COc1cc(Cc2cc3c(c(-c4ccccc4)n2)[Si](C(C)C)(C(C)C)OC3)cc(OC)c1OC 1.13
[N-]=[N+]=NCc1ccccc1[C@H]1OC(c2ccc(OCCCO)cc2)=N[C@@]1(Cc1ccccc1N=[N+]=[N-])C(=O)O -0.539
COC(=O)c1c2oc(c1C(=O)OC)C(=O)N[C@H](Cc1ccccc1)Cn1cc(nn1)C1(CCCCC1)NC(=O)N[C@H](CO)CC2 -0.051
CC(C)N1CC=CC23O[C@@H]4/C=C\CCCOC(=O)C4[C@H]2C(=O)N(C(C)CO)[C@@H]3C1=O (stereo partly drawn) 1.1
O=C1C2C=CC(C(O)C3CCCCC3)N(Nc3ccccc3F)C2C(=O)N1c1ccccc1 (stereo not drawn) 0.221
CC1CC/C=C\[C@H]2OC34C=CCN(C(C)C)C(=O)[C@H]3N(C(C)CO)C(=O)[C@@H]4C2C(=O)O1 (stereo partly drawn) 0.355
CC(C)(C)OC(=O)CC[C@@]1(C(N)=O)N=C(c2ccc(OCCCO)cc2)O[C@@H]1c1ccccc1CN=[N+]=[N-] -0.0622
O=C(NC1CC1)[C@@H]1c2ccccc2C(=O)N(C2CCCCC2)[C@H]1c1ccc(CO)cc1 -0.185
COc1ccc(CCNC(=O)[C@@]2(c3ccc([N+](=O)[O-])cc3)CC(=O)N(C3CCCCC3)[C@@H]2c2ccc(CO)cc2I)cc1 0.359
C=C(COC)C(=O)CC[C@@H](OC(=O)c1ccccc1-c1ccccc1C(=O)O)c1ccccc1OCCO 0.0796
